# The supplement of paper PMC4894684
# Where a name gives a salt, the structure may show the parent alone. ± gives the standard deviation of the averaged measurements. The campaign covered roughly 1,000 compounds. About 15 (2%) showed an effect of 50% or more. Many of the other results were omitted from the sample, so strong results are more common in it than they were.
# Tested on: HFF
# Experiment: uninfected host cell viability relative to vehicle control; higher = less host cell toxicity
# Conditions: 5 µM; 72 h; oxygen 21 %
row,Structure (SMILES),uninfected host cell viability
1,COC1(C[S@+]([O-])c2ccccc2)CCN(CCc2c[nH]c3ccc(F)cc23)CC1,80.8 ± 2.7%
2,O=C1/C(=C/c2ccccc2)C[C@@]2(O)[C@H]3Cc4ccc(O)c5c4[C@@]2(CCN3CC2CC2)[C@H]1O5 [BNTX maleate],22.2 ± 1.1%
3,C[C@@]12C(=O)OC(=O)[C@]1(C)[C@H]1CC[C@@H]2O1 [Cantharidin],19.7 ± 1.6%
4,c1ccc2c(c1)[I+]c1ccccc1-2 [Diphenyleneiodonium chloride],30.8 ± 3.4%
5,CC(C)NCC(O)c1ccc(N)c(C#N)c1 (stereo not given) [Cimaterol],84.5 ± 2.1%
6,CN1Cc2ccccc2[C@@H]2c3cccc4[nH]cc(c34)C[C@H]21,86.3 ± 3.7%
7,CC(=O)[C@H]1CC[C@H]2[C@@H]3CC[C@H]4C[C@](C)(O)CC[C@]4(C)[C@H]3CC[C@]12C [Ganaxolone],95 ± 1.5%
8,"c1ccc(CC(c2ccccc2)N2CCCCC2)cc1 (racemic) [(±)-1-(1,2-Diphenylethyl)piperidine maleate]",89.8 ± 6.6%
9,Oc1ccc2c3c1O[C@H]1c4[nH]c5c(c4C[C@@]4(O)[C@@H](C2)N(CC2CC2)CC[C@]314)C[C@@]1(O)[C@H]2Cc3ccc(O)c4c3[C@@]1(CCN2CC1CC1)[C@H]5O4 [nor-Binaltorphimine dihydrochloride],85.23 ± 0.22%
10,Oc1ccc2c3c1O[C@H]1c4[nH]c5ccccc5c4C[C@@]4(O)[C@@H](C2)N(CC2CC2)CC[C@]314 [Naltrindole hydrochloride],81.09 ± 0.49%
11,O=C1NC(=O)c2c1c1c3ccccc3[nH]c1c1[nH]c3ccccc3c21 [Arcyriaflavin A],83.56 ± 0.33%
12,NC(=S)N/N=C/c1coc2ccccc2c1=O.[Cl][Cu][Cl],98.2 ± 1.8%
13,CCOC(=O)c1ncc2[nH]c3ccc(OCc4ccccc4)cc3c2c1COC,103 ± 4.4%
14,Cc1[nH]c2ccc(Cl)cc2c1C1=CCNCC1,75.1 ± 2%
15,CC(C)C[C@@H](N)C1(c2ccc(Cl)cc2)CCC1,91.72 ± 0.29%
16,N#Cc1ccc(N2CCN(C(=O)COc3ccc4[nH]cc(CCN)c4c3)CC2)cc1 [Donitriptan hydrochloride],98.31 ± 0.13%
17,C[C@H]1CCC/C=C/[C@@H]2C[C@H](O)C[C@H]2[C@H](O)/C=C/C(=O)O1 [Brefeldin A],45.4 ± 4%
18,CCN(CC)CCO[C@H]1CC[C@@]2(C)C(=CC[C@@H]3[C@@H]2CC[C@]2(C)C(=O)CC[C@@H]32)C1,104 ± 3.5%
19,NC1(c2ccccc2Cl)CCCCC1=O (stereo not given) [Norketamine hydrochloride],97.41 ± 0.47%
20,O=C1NC(=O)c2c1c1c3ccccc3n3c1c1c2c2ccccc2n1[C@H]1CC[C@@H]3O1,39.2 ± 11%
21,N[C@H](C(=O)O)c1cc(O)no1 [Ibotenic acid],85 ± 3.7%
22,O=[N+]([O-])c1cc(O)c(O)c([N+](=O)[O-])c1,95.7 ± 4.9%
23,C[C@@H](N)Cc1cnc[nH]1 [(R)-(-)- α-Methylhistamine dihydrobromide],89.841 ± 0.031%
24,O[C@H]1[C@H](O)[C@@H](O)CN2CC[C@H](O)[C@H]12 [Castanospermine],82.95 ± 0.65%
25,NCCc1c[nH]c2ccc(C(N)=O)cc12 [5-Carboxamidotryptamine maleate],91.33 ± 0.078%
